An excerpt weighted towards active compounds, which were near 2.4% of everything screened.
CHO-K1 Ca PAM: nonselective activator or artifact in parental CHO-K1 calcium assay; ATP EC20, Fluo-8 calcium fluorescence; 0% at ATP EC20, 100% at ATP max; activation, % at 3 µM; actives 0.02% (n = 360,000); AID 602247;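 active = activation above the run cutoff, the mean activation of all test compounds plus 3 SD, cut at about 40% in these data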;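 also: peak over basal fluorescence ratio in a 140 s read after ATP addition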
CHRM1 agonist: human M1 muscarinic receptor agonism | P11229 | CHO-K1 hM1, Fluo-8 calcium fluorescence, agonist mode; 0% DMSO, 100% acetylcholine EC100 | activation, % at 3 µM | actives 0.33% (n = 360,000) | AID 588814;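 active = activation above the run's mean compound activation plus 3 SD, cut at about 16% in these data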;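 also: peak over basal fluorescence ratio within a 140 s kinetic read after compound addition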
Target sequence (P11229 whole entry, looked up): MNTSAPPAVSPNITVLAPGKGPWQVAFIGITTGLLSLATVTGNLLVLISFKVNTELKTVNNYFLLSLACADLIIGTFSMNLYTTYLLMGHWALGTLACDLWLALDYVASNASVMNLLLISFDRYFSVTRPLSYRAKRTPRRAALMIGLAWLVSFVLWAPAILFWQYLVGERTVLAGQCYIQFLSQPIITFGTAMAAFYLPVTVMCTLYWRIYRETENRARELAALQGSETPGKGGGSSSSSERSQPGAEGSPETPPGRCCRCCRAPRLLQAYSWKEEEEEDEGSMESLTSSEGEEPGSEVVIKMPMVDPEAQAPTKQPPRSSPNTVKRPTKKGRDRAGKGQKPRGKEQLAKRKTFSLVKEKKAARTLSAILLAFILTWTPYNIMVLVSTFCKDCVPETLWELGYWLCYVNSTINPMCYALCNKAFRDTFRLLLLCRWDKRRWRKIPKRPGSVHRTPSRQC
M1 ag parental: nonselective activator or artifact in parental CHO-K1 cells | AID 602248 | actives 0.48% (n = 360,000) | activation, % at 3 µM | Fluo-8 calcium fluorescence; scaled to maximal ATP response, vehicle zero; in the data active = activation above about 15%;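 also: untransfected CHO-K1 host cells lacking M1 receptor as counterscreen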
M1 antag: human CHRM1 antagonism. CHO-K1 hM1, Fluo-8 calcium fluorescence, ACh EC80 antagonist. AID 588852. actives 1.3% (n = 360,000). P11229. inhibition, % at 3 µM;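 active = percent inhibition above its own plate's cutoff, namely the mean of that plate's compound wells plus 3 SD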;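 also: peak over basal fluorescence ratio during 140 s after agonist addition; 0% = ACh EC80 plus DMSO and 100% = DMSO alone without agonist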
CHO-K1 Ca antag: counter-screen for M1 antagonists: effect in parental CHO-K1 cells; actives 0.6% (n = 360,000); inhibition, % at 3 µM; ATP-induced calcium, Fluo-8 fluorescence;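 active = inhibition above a per-plate cutoff, the plate's mean sample inhibition plus 3 SD, cut at about 24% in these data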;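 also: 0% = DMSO plus EC80 ATP and 100% = DMSO alone without ATP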
CHRM1 PAM: potentiates human M1 receptor response to acetylcholine; P11229; activation, % at 3 µM; actives 0.088% (n = 360,000); CHO-K1 hM1, Fluo-8 calcium fluorescence, ACh EC20; 0% = ACh EC20, 100% = maximal ACh; in the data active = activation above about 19%, passing the limit was not always enough
* marks the source's active call; other numbers are inactive results.

SMILES	CHO-K1 Ca PAM	CHRM1 agonist	M1 ag parental	M1 antag	CHO-K1 Ca antag	CHRM1 PAM
Cc1ccc2c(c1)C(c1ccccc1)CC(=O)O2 (centres undefined)	27	-6	1	-7	-8	3
COc1cccc(C(=O)OC2CCN(C)CC2)c1	-14	-10	-1	10	29*	-9
O=C(COC(=O)CNS(=O)(=O)/C=C/c1ccccc1)Nc1cccc2ccccc12	8	-6	3	-7	-2	0
CCOC(=O)c1cnc2ccc(OCC)cc2c1N1CCN(c2ccccc2OC)CC1	12	-1	3	34*	-1	-12
O=S(=O)(Nc1ccccc1-c1ccccc1)c1ccccc1	21	-7	0	-22	-23	8
CCCNC(=O)c1ccc(S(=O)(=O)c2ccc(OC)cc2)c([N+](=O)[O-])c1	-6	-2	16*	17	8	-15
CN(c1ccc(Cl)cc1)c1cc2c(c3c1ccn3C)C1CCC2C1 (centres undefined)	21	-4	1	-7	-2	11
CCN1CCCC1CNC(=O)C(=O)NC (centres undefined)	2	-4	0	-2	-12	2
CCCN1CCN(CCCNC(=O)c2cc3c(=O)[nH]c4ccccc4c3s2)CC1	10	21*	0	12	-9	-7
N#Cc1c(N2CCOCC2)nc(-c2ccco2)c2c1CCCC2	-7	-2	1	13	25*	-1
COc1cccc(CC2(CO)CCN(Cc3cnc(N4CCOCC4)s3)CC2)c1	0	-5	0	0	-6	2
Cc1nc2cc(Cl)c(Cl)cc2n1CCCO	17	-7	1	-5	-5	5
Cc1ccc(CC(=O)N2CCN(c3cccc(C(F)(F)F)c3)CC2)cc1	4	2	7	32*	15	-10
Cc1cccc(C)c1NC(=O)COC(=O)c1c2c(nc3ccccc13)/C(=C\c1ccc3c(c1)OCO3)CCC2	-3	42*	41*	32	28*	-16
Cc1ccc(-c2csc(NC(=O)c3cc([N+](=O)[O-])ccc3N3CCOCC3)n2)cc1	5	-2	0	-11	-3	4
O=C(CCCC(=O)NNC(=O)Nc1ccccc1)NNC(=O)Nc1ccccc1	-18	-2	0	10	28*	-8
CCN(CC)S(=O)(=O)c1ccc(S(=O)(=O)Nc2ccc3c(c2)oc2ccccc23)cc1	-6	-3	0	5	25*	-6
O=C(Nc1nnc([C@@H]2O[C@H](CO)[C@@H](O)[C@H]2O)s1)Nc1ccccc1C(F)(F)F	19	-1	0	-20	-13	13
CCC1(c2ccccc2)NC(=O)N(CC(=O)Nc2ccccc2C(=O)NC2CC2)C1=O (centres undefined)	26	0	2	-11	-16	10
Cc1sc2ncnc(NCc3ccccc3)c2c1C	7	-1	7	22	12	-2
CCOC(=O)C1CCCN(Cc2nc3ccc([N+](=O)[O-])cc3c(=O)n2-c2ccc(OC)cc2OC)C1 (centres undefined)	12	54*	2	51*	-10	-26
O=C(c1cccc(OC2CCN(Cc3cc(F)cc(F)c3)CC2)c1)N1CCCC1	-10	-5	0	2	18	6
c1ccc(-c2nc3ccccc3[nH]2)nc1	8	-2	0	3	-5	-6
CN(C)CCCn1c(SCC(=O)N2CC(=O)Nc3ccccc32)nc2ccccc2c1=O	13	-8	0	-1	-14	0
COC(=O)c1c(C)[nH]c(C(=O)C(C)OC(=O)c2cc(C)oc2C)c1C (centres undefined)	-25	-1	7	28*	11	-16
SMILES	CHO-K1 Ca PAM	CHRM1 agonist	M1 ag parental	M1 antag	CHO-K1 Ca antag	CHRM1 PAM
CC1CCCN(CC(=O)N2c3ccccc3Sc3ccccc32)C1 (centres undefined)	10	-6	2	81*	-14	-23
CCC[N+]1(CC#CC(O)(c2ccccc2)C2CCCCC2)CCCCC1 (centres undefined)	-4	-7	0	99*	1	-28
COc1ccc(NC(=O)CN2CCN(CC(=O)Nc3ccccc3Cl)CC2)c(OC)c1	19	-2	1	-10	-22	6
Cc1nc(N)nc(N)c1-c1ccc(Cl)c(Cl)c1	27	-5	5	46*	-18	-28
O=C(CCc1c[nH]c2ccccc12)OCc1cccc([N+](=O)[O-])c1	9	-9	3	3	-15	-9
CCN1/C(=C/C=C/c2oc3ccc(-c4ccccc4)cc3[n+]2CC)Oc2ccc(-c3ccccc3)cc21	-23	599*	857*	103*	102*	-21
CCc1nc2ccc(C(=O)Nc3cc(-c4ccccc4)ccc3OC)cn2c1N(C)CCC(C)C	11	-2	37*	-20	-13	8
Cc1ccccc1N/N=C/c1c(C)nc2ccccn12	1	-4	3	4	-2	-3
Cc1cc(C(=O)O)ccc1-c1ccc(/C=C2\SC(=O)N(CC(=O)Nc3ccc4c(c3)OCO4)C2=O)o1	-7	2	6	10	27*	-3
Cc1cc(C)cc(NC(=O)c2ccc(CSc3nnnn3C)cc2)c1	-1	2	4	28*	15	-8
O=c1sc2ccccc2c(N2CCCC2)c1[N+](=O)[O-]	4	3	0	-8	1	8
CCc1nc2ccc(C(=O)Nc3cc(-c4ccccc4)ccc3OC)cn2c1N(C=O)CCC(C)C	13	1	1	-12	-9	13
Cc1cccc(C)c1OCC(O)Cn1ccnc1C (centres undefined)	-9	-6	-1	5	26*	-1
O=C1NC(Cc2ccc(O)cc2)c2nc3cc(F)c(F)cc3c(=O)n2-c2cc3ccccc3cc21 (centres undefined)	-10	-3	1	25	35*	-16
COc1ccc(NC(=O)CN(C)C(=O)c2cc(-c3ccc(OC)cc3)nc3ccccc23)cc1	0	-2	5	29*	0	-10
CCN1CCN(CCNC(=O)c2ccc3nc(-c4cccc(C)c4)c(-c4cccc(C)c4)nc3c2)CC1	10	-5	2	83*	-12	-25
CNc1cccc(-c2c(OC)cccc2OC)n1	20	-9	2	-3	-9	-2
CSc1ccccc1CNc1nc(NCC2CC2)nc2ccsc12	-10	2	9	39*	17	-21
O=C(NN=C1CCCC1)c1cc(-c2ccc(F)cc2)nc2ccccc12	29	-3	1	-6	-15	7
CCn1ccnc1CNC(=O)c1ccc2oc(CCCc3ccccc3)nc2c1	20	-4	6	33*	-2	-21

Screening results deposited in PubChem by The Scripps Research Institute Molecular Screening Center.
